Pf growth 96h – P. falciparum growth inhibition at 96 hour, primary screen for plastid delayed-death inhibitors; AID 504834; hit rate 6.9% among 320,000; Potency, µM (top dose mostly 28.7 µM), for inactives: at the highest dose activity change, negative = inhibition, actives largely listed as inhibitors; P. falciparum luciferase reporter growth, 96 h; note: % is set by controls: 0 for no effect and ±100 for the full control effect
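Cell-based qHTS: luciferase-tagged P. falciparum in erythrocytes (2% hematocrit, 0.05% parasitemia final) incubated with compounds for 96 hours, 37 C, 5% CO2; luciferase detection reagent then added and luminescence measured.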
Pf growth 48h – inhibits P. falciparum growth in the first generation, 48 h. Potency, µM (doses to about 28.7 µM), for the others: top-dose activity change, negative = inhibition, actives largely listed as inhibitors. hit rate 5.9% among 310,000. P. falciparum luciferase growth in erythrocytes, 48 h; note: % is set by controls: 0 for no effect and ±100 for the full control effect
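Read-out is firefly luciferase luminescence from an integrated reporter in P. falciparum, so falling signal marks reduced parasite growth. Infected erythrocytes were at 2% hematocrit and 0.1% parasitemia (final) in Albumax-supplemented RPMI 1640.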
RE007 growth inh – less growth of the S. pombe RE007 Vpr strain; S. pombe RE007 Vpr strain, BacTiter-Glo ATP luminescence, 24 h; Potency, µM (series often up to 92.2 µM), for the others: at the top dose activity change, negative = less growth, hits mostly inhibitors; hit rate 0.21% among 360,000; AID 651644; active = well fitted falling curve with a large enough effect; inconclusive = small, poorly fitted or top-dose-only effect; inactive = no such curve, though single readings can be large or run the other way; note: % is set by controls: 0 for no effect and ±100 for the full control effect; nearly all actives have a fitted effect of over 50% in size
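Fission yeast RE007 carrying one integrated HIV-1 vpr copy, seeded at OD 0.01 in PMG+AL medium with 23 nL pinned compound. Grown 24 h at 30 degrees; viability read by BacTiter-Glo luminescence after 5 min.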
SARS PLP yeast – blocks SARS-CoV papain-like protease in a yeast assay | S. cerevisiae expressing SARS-CoV PLpro, growth rescue | hit rate 0.19% among 330,000 | Potency, µM (doses to about 32.9 µM), inactives show at the top dose activity, positive = growth rescue, most hits filed as activators; calls by dose curve; note: 0% is about no effect; nearly all actives have a fitted effect of over 55% in size
NS1 function inh – blocks influenza NS1 protein function | hit rate 0.4% among 270,000 | AID 2326 | Potency, µM (highest dose often 46.1 µM), inactives show top-dose activity, positive = more growth; calls by dose curve; note: actives are rising curves; nearly all actives have a fitted effect of over 50% in size
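Read-out: OD600 growth recovery of NS1-expressing budding yeast. Cells grown overnight at 30C in -URA glucose medium, washed, resuspended and diluted 1:100 in 2% galactose assay medium, pH 6.0. Same strain lacking NS1 served as positive control.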
Starred values were filed as active, the others as inactive. This is a sample that favours compounds with a hit; in the whole collection about 9.5% have one here. Unless noted, calls come from the whole dose curve; as a rule, active = well fitted inhibition curve with a large enough effect; inconclusive = small, poorly fitted or top-dose-only effect, or another doubt; inactive = no such curve, though single readings can be large or run the other way. Potency is the fitted concentration of half-maximal effect.

For Cc1[nH]n(-c2ccc([N+](=O)[O-])cc2)c(=O)c1C=NCCN1CCN(C(=O)c2cccc(F)c2)CC1 the results were Pf growth 96h 15%, Pf growth 48h 17%, RE007 growth inh 8.9µM*, SARS PLP yeast -33% and NS1 function inh 6%.
Screening O=C(O)CCCN=CC1=C(O)CNC1=O returned Pf growth 96h 68%, Pf growth 48h 36%, RE007 growth inh 35% and SARS PLP yeast 0%.
`CC(C)(C)n1nnnc1C(c1ccccc1)N1CCN(c2ncccc2C(F)(F)F)CC1` (stereo unspecified) gave RE007 growth inh -9%.
For Cc1ccc(NC(=S)N(CCCN(C)C)Cc2cc3cc4c(cc3[nH]c2=O)OCO4)cc1 the results were Pf growth 96h 19%, Pf growth 48h inconclusive, RE007 growth inh -23%, SARS PLP yeast 0% and NS1 function inh -3%.
For O=C(Nc1ccc(N2CCCCC2)c(C(=O)O)c1)c1ccco1 the results were Pf growth 96h inconclusive, Pf growth 48h 36%, RE007 growth inh 1%, SARS PLP yeast 3% and NS1 function inh 6%.
For CC(=O)Nc1ccc(NC(=O)COC(=O)c2c3c(nc4ccccc24)CCN(Cc2ccccc2)C3)cc1 the results were Pf growth 96h 5.9µM*, Pf growth 48h 10µM*, RE007 growth inh 1%, SARS PLP yeast 1% and NS1 function inh 10%.
Screening CC[C@]12c3[nH]c4ccc(OC)cc4c3CCN1C(=O)C(CC(=O)NC(C)(C)C)C[C@@H]2C(=O)N1CCN(C(=O)c2ccco2)CC1 (stereo partly specified) returned RE007 growth inh -12% and SARS PLP yeast 10%.
Cc1ccc(C(CCNC(C)c2cccs2)c2ccco2)cc1 (stereo unspecified) was read as Pf growth 96h inconclusive, Pf growth 48h 10µM*, RE007 growth inh -7%, SARS PLP yeast -1% and NS1 function inh -8%.
`Cc1ccc(NC(=O)N(CCCN2CCOCC2)Cc2cc3cc4c(cc3[nH]c2=O)OCO4)cc1` gave Pf growth 96h 13µM*, Pf growth 48h 0.93µM*, RE007 growth inh -21%, SARS PLP yeast 5% and NS1 function inh -7%.
For CCCCCCN1C2=NCCCN2c2ccccc21 the results were Pf growth 96h 12µM*, Pf growth 48h inconclusive, RE007 growth inh -18%, SARS PLP yeast -1% and NS1 function inh -4%.
COc1ccc(-n2nc3c(N4CCCC(C(=O)NCc5ccccc5C)C4)nnc(C)c3c2C)cc1 (stereo unspecified) was read as Pf growth 96h 2.1µM*, Pf growth 48h 12µM* and SARS PLP yeast -3%.
`CC1CCN(CCNC(=O)c2ccc(NC(=O)C3CCCO3)cc2)CC1` (stereo unspecified) gave Pf growth 96h 1%, Pf growth 48h 3%, RE007 growth inh 4%, SARS PLP yeast 15% and NS1 function inh 4%.
For Cn1c(-c2ccsc2)c(-c2cccs2)c2cc(-c3ccc4[nH]ccc4c3)ccc21 the results were Pf growth 96h 5.9µM*, Pf growth 48h 5.2µM*, RE007 growth inh 5% and SARS PLP yeast -3%.
`Cc1ccc(-c2sc(C(=O)NN)c(C)c2C#N)cc1` gave Pf growth 96h inconclusive, Pf growth 48h inconclusive, RE007 growth inh -9%, SARS PLP yeast -1% and NS1 function inh 7%.
Cc1cccn2c(=O)c3cc(C(=O)NCCN4CCOCC4)c(=N)n(CCCN4CCOCC4)c3nc12 was read as Pf growth 96h 0%, Pf growth 48h 2.9µM*, RE007 growth inh -12%, SARS PLP yeast 1% and NS1 function inh -7%.
CC1CC(C)CN(C(=O)COC(=O)c2nn(C)c(=O)c3ccccc23)C1 (stereo unspecified) was read as Pf growth 96h 2%, Pf growth 48h 6% and RE007 growth inh -12%.
COc1ccc(NC(=O)CN(C)CC(=O)Nc2sc3c(c2C#N)CCC3)cc1 was read as Pf growth 96h 9.3µM*, Pf growth 48h inconclusive, RE007 growth inh 3% and SARS PLP yeast -4%.
Screening COc1ccc2c(c1)[C@@H]1[C@H](CO2)[C@H](c2ccccc2)[C@]2(C)C(=O)Nc3ccc(C)cc3C(=O)N12 returned Pf growth 96h inconclusive, Pf growth 48h 13µM*, RE007 growth inh 6% and SARS PLP yeast -1%.
